# Source: PubChem BioAssay
# Active and inactive are the calls of the source.
# Assays:
# [1] = system: PRMT1 (protein arginine N-methyltransferase 1); test: PRMT1 binders on small-molecule microarrays, primary screen, biochemical, small-molecule microarray, 635 nm fluorescence (AID 1088); settings: small-molecule microarray binding, higher = more signal;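 further: binding of Prmt1 protein to compounds spotted on small-molecule microarray slides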
# [2] = yeast growth modulation, basal conditions, primary screen, YJM789 clinical isolate, OD600, 24 h (AID 1089);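 further: growth of clinical yeast isolate S. cerevisiae YJM 789 seeded 1000 cells per well; test concentration not given here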; settings: S. cerevisiae YJM789 growth, higher = more signal, called active from +8 up or from −8 down
# [3] = fission yeast growth modulation, primary screen, strain 972, OD600, 24 h, no modulator (AID 1090);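 further: basal condition with compound alone and no growth modifier present; test concentration not given here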; settings: S. pombe 972 growth, higher = more signal, called active from +8 up or from −8 down
# [4] = S. cerevisiae growth modulation with rapamycin, primary screen, strain BY4716, OD600, 96 h (AID 1091); settings: higher = more signal, called active from +8 up or from −8 down; further: test concentration not given here
# [5] = target: Torsin-1A-interacting protein 2 (Homo sapiens) (UniProt Q8NFQ8); test: LULL1 binders on small-molecule microarray, primary screen, cell lysate, human LULL1 lysate, 635/667 nm fluorescence (AID 1092); settings: hLULL1 lysate binding, 635 nm fluorescence, higher = more signal;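 further: probe is lysate of COS7 cells overexpressing human LULL1; score merges per-feature 667 nm fluorescence with signal-to-noise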
# [6] = E. coli growth modulation, two-sided OD650, primary screen, E. coli filamentation project, strain DRC41, 24 h (AID 1093); settings: OD650, 24 h, higher = more signal, called active from +8 up or from −8 down;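 further: MC1000 strain lacking acrAB efflux and sulA so SOS filamentation is blocked; test concentration not given here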
# [7] = small-molecule microarray binders of probe aLefty2, primary screen, biochemical, biotinylated probe, 635/667 nm fluorescence (AID 1094); settings: higher = more signal;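 further: score merges spot fluorescence near 667 nm with spot signal-to-noise ratio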
# [8] = system: Noggin (protein binding on small-molecule microarray); test: Noggin binders on small-molecule microarray, primary screen, biochemical, 635/667 nm fluorescence (AID 1095); settings: 635 nm fluorescence, higher = more signal;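 further: score merges 667 nm feature fluorescence with signal to noise over triplicate slides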
# [9] = target: Neurogenic locus notch homolog protein 3 (Homo sapiens) (UniProt Q9UM47); test: NOTCH3 binders on small-molecule microarray, primary screen, biochemical, 635/667 nm fluorescence (AID 1096); settings: NOTCH3 binding, 635 nm fluorescence, higher = more signal
# [10] = small-molecule microarray binders of probe aEGFR, primary screen, biochemical, biotinylated probe, 635/667 nm fluorescence (AID 1097); settings: higher = more signal;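 further: probe is a biotinylated anti-EGFR antibody binding compounds printed on slides; score combines fluorescence near 667 nm and signal to noise of each spot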
# [11] = system: Plasmodium falciparum Sir2 (PF13_0152, Sir2A); test: pfSir2 binders on small-molecule microarrays, primary screen, biochemical, small-molecule microarray, 635 nm fluorescence (AID 1098); settings: small-molecule microarray binding, fluorescence 635 nm; higher = more signal;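 further: score merges spot fluorescence intensity with its signal-to-noise ratio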
# [12] = small-molecule microarray binders of probe aDKK1, primary screen, biochemical, biotinylated probe, 635/667 nm fluorescence (AID 1099); settings: higher = more signal;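 further: score merges 667nm spot fluorescence with signal to noise across triplicate slides; reference of the scale not given here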
# [13] = small-molecule microarray binders of probe aCHRDL2, primary screen, biochemical, biotinylated probe, 635/667 nm fluorescence (AID 1100); settings: higher = more signal
# [14] = splicing luciferase reporter signal modulators, primary screen, spliceosome inhibition project, cell-based, HEK293, splice +/- reporter (AID 1101); settings: luminescence, 24 h, higher = more signal, called active from +8 up or from −8 down;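 further: HEK293 cells carrying a splicing-competent luciferase reporter gene; test concentration not given here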
# [15] = target: Fibroblast growth factor 10 (Homo sapiens) (UniProt O15520); test: FGF10 binders on small-molecule microarrays, primary screen, biochemical, small-molecule microarray, 635 nm fluorescence (AID 1102); settings: FGF10 binding, fluorescence 635 nm, higher = more signal
# [16] = system: glycogen synthase kinase-3 (GSK3A per assay name; protocol says GSK3B); test: GSK3 binders on small-molecule microarrays, primary screen, biochemical, small-molecule microarray, 635 nm fluorescence, GSK3A (AID 1103); settings: small-molecule microarray binding, fluorescence 635 nm; higher = more signal; further: the record names both GSK3A and GSK3B
# [17] = target: Epidermal growth factor receptor (Homo sapiens) (UniProt P00533); test: EGFR binders on small-molecule microarrays, primary screen, biochemical, small-molecule microarray, 635 nm fluorescence (AID 1104); settings: EGFR binding, higher = more signal;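 further: score merges 667 nm emission intensity with spot signal to noise over triplicate slides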
# [18] = target: Follistatin-related protein 3 (Homo sapiens) (UniProt O95633); test: FSTL3 binders on small-molecule microarrays, primary screen, biochemical, small-molecule microarray, 635 nm fluorescence (AID 1105); settings: FSTL3 binding, higher = more signal;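 further: score merges emission near 667 nm and signal to noise per printed spot across three slides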
# [19] = target: Dickkopf-related protein 1 (Homo sapiens) (UniProt O94907); test: DKK1 binders on small-molecule microarrays, primary screen, biochemical, small-molecule microarray, 635 nm fluorescence scan (AID 1106); settings: DKK1 binding, higher = more signal;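 further: score merges emission near 667 nm with signal to noise over three replicate slides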
# [20] = system: Inhibin beta A chain (activin A); test: INHBA (activin A) binders on microarrays, primary screen, biochemical, small-molecule microarray, 635 nm fluorescence scan (AID 1107); settings: small-molecule microarray binding, higher = more signal;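 further: mouse activin A protein probed at 4.33 µg/mL on printed slides; score merges bound-protein fluorescence near 667 nm with spot signal-to-noise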
# Dickkopf-related protein 1 (Homo sapiens), sequence (O94907 whole entry, looked up): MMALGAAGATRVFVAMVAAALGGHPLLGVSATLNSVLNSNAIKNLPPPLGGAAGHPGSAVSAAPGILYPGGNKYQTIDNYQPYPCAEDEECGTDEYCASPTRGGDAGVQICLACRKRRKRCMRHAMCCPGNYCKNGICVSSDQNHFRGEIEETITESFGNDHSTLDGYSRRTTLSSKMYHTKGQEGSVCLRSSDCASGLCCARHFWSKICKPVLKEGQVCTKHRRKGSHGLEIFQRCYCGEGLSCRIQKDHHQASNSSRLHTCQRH
# Torsin-1A-interacting protein 2 (Homo sapiens), sequence (Q8NFQ8 whole entry, looked up): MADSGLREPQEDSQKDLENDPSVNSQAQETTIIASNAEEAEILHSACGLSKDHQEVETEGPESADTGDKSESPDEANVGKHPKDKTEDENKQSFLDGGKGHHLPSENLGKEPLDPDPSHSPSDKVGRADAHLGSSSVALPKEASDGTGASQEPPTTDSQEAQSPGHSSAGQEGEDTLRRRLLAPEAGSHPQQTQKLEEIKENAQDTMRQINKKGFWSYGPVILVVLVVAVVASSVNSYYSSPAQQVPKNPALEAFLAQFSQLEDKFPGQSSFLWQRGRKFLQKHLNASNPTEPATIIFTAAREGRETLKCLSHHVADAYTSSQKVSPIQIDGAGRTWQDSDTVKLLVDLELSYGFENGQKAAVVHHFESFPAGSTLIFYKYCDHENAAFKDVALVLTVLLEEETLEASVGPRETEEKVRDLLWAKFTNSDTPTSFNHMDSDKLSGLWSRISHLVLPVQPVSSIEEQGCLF
# Epidermal growth factor receptor (Homo sapiens), sequence (P00533 whole entry, looked up): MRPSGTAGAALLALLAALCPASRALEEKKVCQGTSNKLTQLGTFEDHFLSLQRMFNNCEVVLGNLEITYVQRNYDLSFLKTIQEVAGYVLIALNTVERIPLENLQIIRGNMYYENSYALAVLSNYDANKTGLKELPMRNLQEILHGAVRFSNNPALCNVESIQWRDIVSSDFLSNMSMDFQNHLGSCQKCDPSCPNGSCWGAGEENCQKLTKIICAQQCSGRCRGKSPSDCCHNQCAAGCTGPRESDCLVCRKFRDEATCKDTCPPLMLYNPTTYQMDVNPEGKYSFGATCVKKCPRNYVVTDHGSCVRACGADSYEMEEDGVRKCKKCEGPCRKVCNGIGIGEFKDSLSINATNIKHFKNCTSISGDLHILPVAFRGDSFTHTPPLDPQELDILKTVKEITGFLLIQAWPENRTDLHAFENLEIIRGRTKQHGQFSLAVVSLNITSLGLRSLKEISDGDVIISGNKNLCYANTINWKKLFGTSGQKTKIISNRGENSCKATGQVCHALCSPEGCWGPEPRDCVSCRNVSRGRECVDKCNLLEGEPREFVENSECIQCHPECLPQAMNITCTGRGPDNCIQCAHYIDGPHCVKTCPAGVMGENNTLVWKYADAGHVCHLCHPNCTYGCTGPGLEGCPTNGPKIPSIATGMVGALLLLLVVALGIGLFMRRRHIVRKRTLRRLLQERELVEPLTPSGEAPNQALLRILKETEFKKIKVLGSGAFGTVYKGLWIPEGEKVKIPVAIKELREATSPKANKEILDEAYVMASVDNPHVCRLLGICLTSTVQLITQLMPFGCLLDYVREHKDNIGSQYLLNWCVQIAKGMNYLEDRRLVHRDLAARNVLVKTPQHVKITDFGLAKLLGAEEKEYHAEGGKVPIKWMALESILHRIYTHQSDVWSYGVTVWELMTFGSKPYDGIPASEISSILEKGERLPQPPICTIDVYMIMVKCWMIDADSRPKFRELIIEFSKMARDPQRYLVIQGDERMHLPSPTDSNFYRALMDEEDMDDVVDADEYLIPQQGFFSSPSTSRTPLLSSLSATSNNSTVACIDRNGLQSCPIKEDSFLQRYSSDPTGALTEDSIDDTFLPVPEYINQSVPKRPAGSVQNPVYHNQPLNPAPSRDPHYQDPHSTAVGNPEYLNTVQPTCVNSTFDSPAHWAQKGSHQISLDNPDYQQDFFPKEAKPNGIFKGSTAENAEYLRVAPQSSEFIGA
# Fibroblast growth factor 10 (Homo sapiens), sequence (O15520 whole entry, looked up): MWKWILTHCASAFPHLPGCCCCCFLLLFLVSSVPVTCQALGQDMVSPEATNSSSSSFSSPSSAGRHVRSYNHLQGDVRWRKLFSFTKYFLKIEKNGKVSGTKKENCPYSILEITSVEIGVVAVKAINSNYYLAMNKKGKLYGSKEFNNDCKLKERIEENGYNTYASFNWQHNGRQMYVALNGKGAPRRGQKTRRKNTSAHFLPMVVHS
# Neurogenic locus notch homolog protein 3 (Homo sapiens), sequence (Q9UM47 whole entry, looked up): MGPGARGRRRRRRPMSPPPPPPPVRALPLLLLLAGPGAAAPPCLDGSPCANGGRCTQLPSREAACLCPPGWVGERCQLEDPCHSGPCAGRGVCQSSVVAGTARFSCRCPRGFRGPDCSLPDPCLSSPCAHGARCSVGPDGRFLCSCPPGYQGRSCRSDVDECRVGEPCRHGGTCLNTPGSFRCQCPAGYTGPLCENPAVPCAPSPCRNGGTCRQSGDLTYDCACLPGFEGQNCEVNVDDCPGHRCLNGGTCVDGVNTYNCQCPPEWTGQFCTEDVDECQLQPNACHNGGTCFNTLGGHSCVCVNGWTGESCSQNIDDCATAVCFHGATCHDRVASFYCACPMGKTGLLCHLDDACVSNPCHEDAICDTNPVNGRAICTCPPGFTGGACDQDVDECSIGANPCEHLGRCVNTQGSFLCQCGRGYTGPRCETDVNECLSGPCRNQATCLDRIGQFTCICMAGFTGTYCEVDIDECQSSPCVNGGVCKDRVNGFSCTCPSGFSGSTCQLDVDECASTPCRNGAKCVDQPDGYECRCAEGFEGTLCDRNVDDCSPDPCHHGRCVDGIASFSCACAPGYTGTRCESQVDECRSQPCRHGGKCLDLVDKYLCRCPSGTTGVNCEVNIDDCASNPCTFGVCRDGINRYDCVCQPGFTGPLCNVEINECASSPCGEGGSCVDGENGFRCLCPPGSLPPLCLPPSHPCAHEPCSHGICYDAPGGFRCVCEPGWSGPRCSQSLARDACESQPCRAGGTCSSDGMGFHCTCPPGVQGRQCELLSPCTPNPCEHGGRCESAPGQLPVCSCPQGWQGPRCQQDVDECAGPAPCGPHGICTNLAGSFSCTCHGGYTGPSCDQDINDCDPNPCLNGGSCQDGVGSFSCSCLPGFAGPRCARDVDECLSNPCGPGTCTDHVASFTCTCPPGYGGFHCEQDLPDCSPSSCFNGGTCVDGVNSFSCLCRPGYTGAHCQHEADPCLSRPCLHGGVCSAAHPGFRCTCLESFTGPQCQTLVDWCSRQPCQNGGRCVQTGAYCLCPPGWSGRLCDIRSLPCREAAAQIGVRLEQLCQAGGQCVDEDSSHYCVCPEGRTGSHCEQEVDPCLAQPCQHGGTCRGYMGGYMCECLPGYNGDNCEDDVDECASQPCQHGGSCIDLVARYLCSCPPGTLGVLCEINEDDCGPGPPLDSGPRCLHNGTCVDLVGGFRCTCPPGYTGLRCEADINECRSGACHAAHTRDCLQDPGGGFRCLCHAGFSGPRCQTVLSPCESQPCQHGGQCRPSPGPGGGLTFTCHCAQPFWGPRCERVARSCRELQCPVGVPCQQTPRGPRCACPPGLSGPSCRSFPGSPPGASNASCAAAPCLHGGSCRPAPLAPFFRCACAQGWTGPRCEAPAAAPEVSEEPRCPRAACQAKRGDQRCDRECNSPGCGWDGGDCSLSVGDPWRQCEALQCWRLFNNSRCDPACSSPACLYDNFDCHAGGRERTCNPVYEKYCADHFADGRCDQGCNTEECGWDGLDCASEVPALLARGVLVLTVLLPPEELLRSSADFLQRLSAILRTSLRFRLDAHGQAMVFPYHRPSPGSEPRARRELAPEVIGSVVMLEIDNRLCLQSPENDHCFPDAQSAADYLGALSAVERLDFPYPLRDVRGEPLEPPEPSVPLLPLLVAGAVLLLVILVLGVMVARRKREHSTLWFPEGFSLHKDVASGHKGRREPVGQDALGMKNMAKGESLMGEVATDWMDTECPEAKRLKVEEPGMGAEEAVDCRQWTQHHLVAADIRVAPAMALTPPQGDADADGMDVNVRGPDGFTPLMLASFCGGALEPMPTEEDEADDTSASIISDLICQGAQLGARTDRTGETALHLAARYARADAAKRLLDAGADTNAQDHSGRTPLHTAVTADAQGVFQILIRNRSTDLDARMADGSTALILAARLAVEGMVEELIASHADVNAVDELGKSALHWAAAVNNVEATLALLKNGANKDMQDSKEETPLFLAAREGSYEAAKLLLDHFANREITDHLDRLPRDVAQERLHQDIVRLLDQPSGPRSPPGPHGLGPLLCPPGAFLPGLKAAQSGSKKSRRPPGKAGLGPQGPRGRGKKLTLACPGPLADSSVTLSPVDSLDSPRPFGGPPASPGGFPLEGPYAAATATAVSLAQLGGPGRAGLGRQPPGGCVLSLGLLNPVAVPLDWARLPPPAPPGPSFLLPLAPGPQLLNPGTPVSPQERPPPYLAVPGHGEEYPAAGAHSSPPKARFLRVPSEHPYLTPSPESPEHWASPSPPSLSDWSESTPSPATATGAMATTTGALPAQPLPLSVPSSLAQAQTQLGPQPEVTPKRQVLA
# Follistatin-related protein 3 (Homo sapiens), sequence (O95633 whole entry, looked up): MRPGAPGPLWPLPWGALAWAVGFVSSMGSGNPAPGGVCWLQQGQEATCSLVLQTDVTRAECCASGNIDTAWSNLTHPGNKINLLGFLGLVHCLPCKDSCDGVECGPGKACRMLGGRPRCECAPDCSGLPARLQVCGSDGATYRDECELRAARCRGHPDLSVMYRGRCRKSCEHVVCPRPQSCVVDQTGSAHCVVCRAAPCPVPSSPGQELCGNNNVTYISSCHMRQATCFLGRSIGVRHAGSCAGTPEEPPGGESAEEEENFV
SMILES,composite z-score [1],z-score [2],z-score [3],z-score [4],composite z-score [5],z-score [6],composite z-score [7],composite z-score [8],composite z-score [9],composite z-score [10],composite z-score [11],composite z-score [12],composite z-score [13],z-score [14],composite z-score [15],composite z-score [16],composite z-score [17],composite z-score [18],composite z-score [19],composite z-score [20]
CCOC(=O)C[C@H]1[C@H](OC(=O)c2ccc(C(=O)c3ccccc3)cc2)[C@@H](NC(=O)c2ccc3ccccc3n2)c2cc(OCCCO)ccc2N1C(=O)Cc1ccc(OC)cc1,0.517,1 (inactive),1.04 (inactive),0.949 (inactive),1.36,-0.57 (inactive),-0.157,0.842,0.312,-0.206,-0.318,0.57,-0.385,0.187 (inactive),0.0466,0.354,0.196,0.346,0.239,0.188
COC(=O)[C@@]1(Cc2ccc(F)cc2)[C@H]2c3cc(C(=O)N(C)C)n(CCc4ccc(OC)c(Br)c4)c3C[C@H]2CN1C(=O)c1ccccc1,-0.0641,-0.309 (inactive),-1.09 (inactive),-0.122 (inactive),2.52,-1.29 (inactive),0.768,0.716,0.346,0.557,0.514,1.1,0.732,1.6 (inactive),0.856,0.182,-0.086,0.145,-0.257,1.01
CC(c1ccccc1)C(O)C1C=CC2C(=O)N(C)C(=O)C2N1Nc1ccccc1 (stereo not given),1.33,0.188 (inactive),0.669 (inactive),0.419 (inactive),2.99,-0.689 (inactive),0.445,-0.194,1.14,0.0849,1.25,1.04,1.2,1.31 (inactive),0.663,0.515,0.0188,0.359,-0.452,0.965
COc1ccc(C#Cc2ccc3c(c2)[C@]2(C(=O)N3)[C@H](C(=O)O)[C@H]3C(=O)O[C@H](c4ccccc4)[C@H](c4ccccc4)N3[C@@H]2c2ccc(O)cc2)cc1,0.789,1.26 (inactive),-0.813 (inactive),0.0118 (inactive),1.98,0.781 (inactive),-0.0042,-0.654,-0.468,-0.0758,1.52,0.734,0.681,-0.264 (inactive),-0.054,-0.352,-0.165,-0.382,-0.603,0.0045
O=C(C1N=C(c2ccc(OCCCO)cc2)N(c2ccccc2)O1)N1CCCCC1 (stereo not given),1.54,-0.537 (inactive),-0.734 (inactive),0.0484 (inactive),2.95,0.828 (inactive),0.226,0.684,0.288,0.0542,0.984,0.88,0.0556,-0.577 (inactive),0.648,1.22,-0.0036,0.181,0.291,0.088
CCOC(=O)C[C@H]1[C@H](OC(=O)c2ccc(-c3ccccc3)cc2)[C@@H](NC(=O)CC(C)C)c2cc(OCCCO)ccc2N1C(=O)c1ccc2ccccc2n1,-0.069,-1.13 (inactive),-0.832 (inactive),-0.656 (inactive),1.15,-0.0583 (inactive),-0.145,0.481,0.753,-0.0828,0.988,-0.239,-0.39,-0.725 (inactive),0.636,0.0685,0.239,0.47,0.273,0.0746
CCOC(=O)C[C@H]1[C@H](OC(=O)c2ccccc2-c2ccccc2)[C@@H](NC(=O)c2ccc3ccccc3c2)c2cc(OCCCO)ccc2N1C(=O)c1ccccc1,0.633,0.393 (inactive),0.379 (inactive),1.98 (inactive),0.683,0.356 (inactive),-0.0916,0.554,0.564,0.342,0.162,-0.154,-0.559,-0.314 (inactive),0.792,0.601,0.505,0.741,0.427,-0.124
COc1cc2c(cc1O)C(c1cccs1)N(Cc1cc3c(cc1Br)OCO3)CC2 (stereo not given),1.53,-0.592 (inactive),-4.96 (inactive),-0.859 (inactive),3.45,-1.45 (inactive),0.183,0.289,1.07,0.0778,1.5,0.421,0.726,-0.0664 (inactive),1.47,1.32,0.345,1.13,0.449,0.632
O=C(NCCN1CCOCC1)[C@@H]1c2ccccc2C(=O)N(Cc2ccccc2Cl)[C@H]1c1ccc(CO)cc1,-0.7,0.506 (inactive),0.545 (inactive),-0.214 (inactive),-0.201,0.561 (inactive),-0.547,-1.31,-1.4,-0.362,-0.855,-0.633,-0.803,-0.284 (inactive),-1.16,-0.52,-0.494,0.0801,-0.569,0.823
CCCCC(O)C1C=CC2C(=O)N(C)C(=O)C2N1N(c1ccccc1)c1ccccc1 (stereo not given),1.56,-0.0289 (inactive),0.483 (inactive),0.251 (inactive),3.1,-1.8 (inactive),-0.0441,-0.0371,1.1,0.111,1.5,0.866,1.31,1.44 (inactive),0.42,1.02,0.0978,0.424,-0.73,1.18
